Reference: PubChem BioAssay
“And” between values parts separate entries of the source, which are not always exact repeats. Identical values can stand only once. For some of these results: Results with a measured potency or affinity are listed apart. The source made the active and inactive calls.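 Rule for the calls, unless noted: active = compounds whose cell count with miR-34 switched on is under 0.7 times the count with it off; inactive = the rest.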

Assays:
[1] = circadian clock period modulators, cell-based, LOPAC library, luminescence reporter (AID 2774; call rule not given here;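 note: values are relative to mean of DMSO wells on each plate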); details: circadian reporter cells, at 7 µM, actives lie on both sides
[2] = hESC survival regulators, cell-based (AID 493140; call rule not given here;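 note: cells exposed to compounds for four days before counting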); details: human embryonic stem cell survival screen; stronger effect = higher value
[3] = tested on: Hepatitis C virus NS3 helicase; assay: HCV NS3 helicase inhibitors, primary screen, biochemical, fluorescence polarization, LOPAC1280 library (AID 687035; in the data active = inhibition above about 37%); details: Purified HCV NS3 helicase, Cy5-dT15 ssDNA binding fluorescence polarization; stronger effect = higher value; concentration not given here
[4] = Cy5 fluorescence quenching or enhancement artefacts, artefact control for HCV NS3 helicase inhibitor project, biochemical, LOPAC1280 (AID 687037; call rule not given here); details: Cy5-DNA-NS3h complex fluorescence interference counterscreen
[5] = sensitizers of A549 cells to miR-34 induction, primary screen, imaging, A549 dox-inducible miR-34, nuclei and caspase counts (AID 1347080); details: A549 miR-34 inducible, Hoechst nuclei count, 48 h
[6] = phospholipid biosynthesis inhibitors in animal cells, primary screen, cell-based, LOPAC library, screen 4 (AID 1347384; call rule not given here); details: phospholipid biosynthesis inhibition screen, at 10 µM
[7] = viability rescue of complex I mutant cybrids, primary screen, cell-based, galactose medium, ATP luminescence (AID 1645843;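 active = z-score of at least 1.8 in each of two replicates, scored against plate mean and spread of sample wells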;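 note: positive z means more ATP and so rescue of galactose-driven cybrid death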); details: complex I mutant cybrid cells, 72 h, stronger effect = higher value
[8] = survival rescue of mitochondrial mutant cells in low glucose, primary screen, MELAS cybrids, Rieske KO mouse fibroblasts, CellTiter-Glo (AID 1508586;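 active = mean z-score across replicates of 1.96 or higher in either the MELAS or the Rieske mutant cell line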;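 note: z relative to plate mean and SD of compound and empty wells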)
[9] = liver-stage malaria parasite growth inhibition, primary screen, cell-based, HepG2, luciferase luminescence, HepG2 viability (AID 624349; in the data active = parasite load remaining mostly below about 12%, no sharp cut-off; inactive = mostly above about 10%;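 note: 100% = mean of DMSO negative control wells on the same plate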); details: P. berghei liver stage in HepG2, luciferase luminescence, concentration not given here; parasite load remaining: stronger effect = lower value; viability: measured here: HepG2 viability without parasites
[10] = polyglutamine-triggered caspase-3 activation inhibitors, cell-based (AID 1583); details: polyglutamine-induced caspase-3 activation, cell assay; stronger effect = higher value;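 tested at 10 µM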
[11] = suppressors of polyQ aggregation in yeast, 75Q-TubU reporter (AID 1593); details: Yeast 75Q polyglutamine aggregation reporter
[12] = rescue of polyQ-huntingtin neuronal dysfunction in worms, whole organism, C. elegans mechanosensory neurons, N-terminal huntingtin (AID 1599); details: touch response, stronger effect = higher value
[13] = inhibitors of mitochondrial cytochrome c release, biochemical, purified mitochondria (AID 1603); details: stronger effect = lower value;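 note: mouse liver mitochondria challenged with calcium chloride; signal normalized to the plate average as 100%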
[14] = inhibitors of polyQ protein aggregation (AID 1604); details: polyglutamine-induced protein aggregation inhibition assay; stronger effect = higher value; tested at 2.5 µM
[15] = enhancers of glutamate uptake in motor neurons, MN-1 cell line (AID 1612); details: MN-1 motor neuron cells, stronger effect = higher value;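 note: tested at 1 µM final; 0% = mean of DMSO vehicle wells on each plate; positive means more glutamate uptake than control and negative means less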
[16] = reducers of polyQ inclusions in PC12 cells, cell-based, NGF-treated PC12, GFPQ80 (AID 1614); details: PC12 NGF-treated GFP-polyQ80 inclusion reduction;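 note: lower means fewer inclusions and 0 means no inclusions at all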
[17] = suppressors of polyglutamine aggregation in yeast, 75Q-TubH (AID 1616); details: S. cerevisiae 75Q-TubH polyglutamine aggregation suppression; stronger effect = higher value
[18] = stronger effect = lower value, cell number ratio, induced over uninduced
[19] = measured here: relative caspase fold change +Dox/-Dox
[20] = measured here: total cells with miR-34 induction, stronger effect = lower value
[21] = measured here: total cells without miR-34 induction
[22] = MELAS cybrid survival, CellTiter-Glo 48 h, stronger effect = higher value
[23] = Rieske KO mouse fibroblast survival, CellTiter-Glo 72 h

## CC1CNCCN1S(=O)(=O)c1cccc2cnccc12 (stereo unspecified)
[1]
  period change: 0.05 hour (inactive) and -0.065 hour (inactive)
[2]
  survival: 216 (active)
[3]
  inhibition: -1% (inactive)
[4]
  fluorescence ratio (interference): 0.9 (inactive)
[5]; [18]
  fold change: 1.06 (inactive) and 1.03 (inactive)
[5]; [19]
  fold change: 1.18 and 0.538
[5]; [20]
  cell count: 11400 and 1600
[5]; [21]
  cell count: 10700 and 1550
[6]
  outcome: inactive
[7]
  z-score: -1.29 (inactive)

## CNCCC(Oc1cccc2ccccc12)c1cccs1 (stereo unspecified)
[5]; [18]
  fold change: 0.825 (inactive) and 0.844 (inactive) and 0.922 (inactive)
[5]; [19]
  fold change: 1.39 and 1.04 and 2.23
[5]; [20]
  cell count: 4830 and 5000 and 7370
[5]; [21]
  cell count: 5860 and 5930 and 7990
[8]; [22]
  z-score: -0.107 (inactive)
[8]; [23]
  z-score: -1.06
[7]
  z-score: -1.4 (inactive) and -1.81 (inactive)

## C[C@H]1[C@H](NC(=O)/C(=N\OC(C)(C)C(=O)O)c2csc(N)n2)C(=O)N1S(=O)(=O)O
[2]
  survival: 21.6 (inactive)
[9]
  parasite load remaining: 29.2% (inactive) and 123% (inactive) and 17.7% (inactive)
  viability: 47.3% and 89% and 68%
[5]; [18]
  fold change: 0.907 (inactive) and 0.865 (inactive)
[5]; [19]
  fold change: 1.09 and 1.14
[5]; [20]
  cell count: 8940 and 9450
[5]; [21]
  cell count: 9850 and 10900
[8]; [22]
  z-score: 0.296 (inactive) and 0.337 (inactive)
[8]; [23]
  z-score: 0.0689 and -0.343
[7]
  z-score: 0.06 (inactive)

## CCCNC1CCc2nc(N)sc2C1 (stereo unspecified)
[5]; [18]
  fold change: 0.968 (inactive) and 0.933 (inactive) and 0.946 (inactive)
[5]; [19]
  fold change: 2.07 and 1.64 and 3.69
[5]; [20]
  cell count: 9570 and 9980 and 9760
[5]; [21]
  cell count: 9890 and 10700 and 10300
[8]; [22]
  z-score: -0.192 (inactive)
[8]; [23]
  z-score: 0.744
[7]
  z-score: 1.44 (inactive) and 0.095 (inactive)

## CCC1(c2ccccc2)NC(=O)N(C)C1=O (stereo unspecified)
[10]
  inhibition: 6.58%
[11]
  score: 1.42
[12]
  rescue above control: 11.8
[13]
  cytochrome c release ratio: 0.46
[14]
  inhibition of aggregation: 79.3%
[15]
  glutamate uptake change: -9.05%
[16]
  inclusion score: 2
[17]
  aggregation suppression score: 1.34
[2]
  survival: 9.5 (inactive)
[9]
  parasite load remaining: 75.3% (inactive) and 65.4% (inactive)
  viability: 74.4% and 110%
[5]; [18]
  fold change: 0.978 (inactive) and 0.889 (inactive)
[5]; [19]
  fold change: 0.677 and 1.53
[5]; [20]
  cell count: 9090 and 9500
[5]; [21]
  cell count: 9300 and 10700
[8]; [22]
  z-score: 0.04 (inactive) and 0.144 (inactive)
[8]; [23]
  z-score: 0.0806 and -0.391
[7]
  z-score: 0.64 (inactive)

## CCCCCC(O)CCCC(=O)O (stereo unspecified)
[1]
  period change: -0.17 h (inactive)
[3]
  inhibition: -4% (inactive)
[4]
  fluorescence ratio (interference): 1 (inactive)
[5]; [18]
  fold change: 0.96 (inactive) and 0.942 (inactive)
[5]; [19]
  fold change: 0.791 and 1.2
[5]; [20]
  cell count: 9800 and 6140
[5]; [21]
  cell count: 10200 and 6510
[6]
  outcome: inactive
[7]
  z-score: 0.165 (inactive)
